This passage reports outcome and AC50 results from PubChem BioAssay (EPA / NIEHS).

Records with an inconclusive call do not appear. Calls of active or inactive are those of the source. How the source made its calls, unless noted: active means hit-call score of the fitted dose curve at least 0.9, where 1 is the maximum; inactive means score below 0.9.

Test [1] addresses Glucocorticoid receptor (Homo sapiens) (UniProt P04150). Nature of the test: ATG_GR_TRANS: Attagene TRANS-FACTORIAL HepG2 Assay for human Glucocorticoid Receptor (GR) (AID 2282978; active means hit-call score of the fitted dose curve at least 0.9, where 1 is the maximum;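 further: activators score as hits since higher reporter transcript over DMSO is fitted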). Conditions: HepG2 Attagene TRANS GR reporter, mRNA transcription. Put shortly:
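HepG2 cells transiently transfected with GAL4-UAS reporter units and exogenous GR-Gal4 chimera, dosed 24 h. Reporter mRNA by RT-PCR, FAM labeling, HpaI digest and capillary electrophoresis; gain-of-signal fit versus DMSO.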

For test [2], the target named is Oxysterols receptor LXR-alpha (Homo sapiens) (UniProt Q13133). The test is described as follows: ATG_LXRa_TRANS: Attagene TRANS-FACTORIAL HepG2 Assay for human Liver X Receptor alpha (LXRa) (AID 2282980; active means hit-call score of the fitted dose curve at least 0.9, where 1 is the maximum). The settings on record: HepG2 Attagene TRANS reporter, LXRa transactivation. In short, it runs like this:
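Transient HepG2 transfectants, 24 h dosing, RT-PCR/CE mRNA reporter quantitation; gain-of-signal vs DMSO.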

The target in test [3] is Oxysterols receptor LXR-beta (Homo sapiens) (UniProt P55055). Nature of the test: ATG_LXRb_TRANS: Attagene TRANS-FACTORIAL HepG2 Assay for human Liver X Receptor beta (LXRb) (AID 2282981; active means hit-call score of the fitted dose curve at least 0.9, where 1 is the maximum). The settings on record: HepG2 Attagene TRANS GAL4-LXRb reporter, mRNA. In short, it runs like this:
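Gain-of-signal mRNA reporter endpoint, DMSO as negative control. Transiently transfected HepG2 cells carrying the NR-Gal4 chimera and GAL4-UAS reporter units were treated 24 h; transcripts quantified by RT-PCR and capillary electrophoresis fluorescence.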

A short description of test [4]: ATG_M_06_TRANS: Attagene TRANS-FACTORIAL HepG2 Assay for M06 Transcription Factor (Internal Marker) (AID 2282983; active means hit-call score of the fitted dose curve at least 0.9, where 1 is the maximum). The settings on record: HepG2 Attagene TRANS M06 internal marker reporter. In short, it runs like this: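 Measured by capillary electrophoresis of fluorescently labelled RT-PCR products, this endpoint reflects reporter mRNA in HepG2 cells harbouring exogenous NR-GAL4 reporter constructs after 24 h exposure, with DMSO as baseline.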

Test [5] in a line: ATG_M_32_TRANS: Attagene TRANS-FACTORIAL HepG2 Assay for M32 Transcription Factor (Internal Marker) (AID 2282984; active means hit-call score of the fitted dose curve at least 0.9, where 1 is the maximum;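 further: transcript level of a background control reporter unit measured by RT-PCR and capillary electrophoresis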). The settings on record: HepG2 Attagene TRANS M32 internal marker reporter. In short, it runs like this: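 Capillary electrophoresis of 6-FAM-labelled reporter fragments gives the signal; data fitted for gain over DMSO negative control. Source: HepG2 cells bearing transient multiple reporter transcription units, 24 h exposure.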

The target of test [6] is Nuclear receptor subfamily 4 group A member 2 (Homo sapiens) (UniProt P43354). The test is described as follows: ATG_NURR1_TRANS: Attagene TRANS-FACTORIAL HepG2 Assay for human Nuclear Receptor Related Protein 1 (NURR1) (AID 2282985; active means hit-call score of the fitted dose curve at least 0.9, where 1 is the maximum). Conditions: HepG2 Attagene TRANS reporter, mRNA readout. Put shortly:
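HepG2 / transient MRTU transfection / 24 h compound exposure / RT-PCR + CE fluorescence of reporter mRNA / gain-of-signal vs DMSO.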

The target in test [7] is Transcriptional activator Myb (Homo sapiens) (UniProt P10242). Nature of the test: ATG_Myb_CIS: Attagene CIS-FACTORIAL HepG2 Assay for human Myeloblastosis (Myb) Proto-Oncogene Transcription Factor (AID 2282986). Conditions: HepG2 Attagene CIS-FACTORIAL Myb reporter transcription; actives raise or lower the signal. In short, it runs like this:
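Transiently transfected HepG2 cells carrying a multiplexed cis-promoter reporter set report endogenous Myb activity after 24 h compound exposure. Reporter mRNA is read by RT-PCR with capillary electrophoresis of fluorescent products, fitted bidirectionally against DMSO.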

Test [8] concerns the target Nuclear respiratory factor 1 (Homo sapiens) (UniProt Q16656). Nature of the test: ATG_NRF1_CIS: Attagene CIS-FACTORIAL HepG2 Assay for human Nuclear Respiratory Factor 1 (NRF1) Orphan Gene (AID 2282987). Conditions: HepG2 NRF1 cis-element reporter, Attagene multiplex; actives raise or lower the signal. Put shortly:
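HepG2 cells transiently transfected with multiple cis-regulated reporter units, exposed 24 h. Reporter mRNAs measured by RT-PCR, fluorescent labelling, HpaI digestion and capillary electrophoresis; bidirectional fitting against DMSO.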

Test [9] is described as follows: ATG_NFI_CIS: Attagene CIS-FACTORIAL HepG2 Assay for human Nuclear Factor I (NFI) (AID 2282989). Conditions: HepG2 cis-regulatory reporter, NFI response element transcription; actives raise or lower the signal. Put shortly:
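Read-out: reporter mRNA via RT-PCR plus capillary electrophoresis with fluorescence detection. Transiently transfected HepG2 (endogenous TF activity on cis promoters), 24 h compound exposure; gain or loss of signal fitted against DMSO.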

Test [10] concerns the target Myc proto-oncogene protein (Homo sapiens) (UniProt P01106). Nature of the test: ATG_Myc_CIS: Attagene CIS-FACTORIAL HepG2 Assay for human Myelocytomatosis (Myc) Proto-Oncogene Transcription Factor (AID 2282990). The settings on record: HepG2, Attagene cis-reporter transcription factor activity; actives raise or lower the signal. Put shortly: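 Read-out: fluorescent reporter mRNA fragments resolved by capillary electrophoresis after RT-PCR. Human HepG2 liver cells carried transfected cis-element reporter units and were dosed for 24 h. Gain or loss of signal fitted relative to DMSO baseline.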

Test [11] in a line: ATG_NF_kB_CIS: Attagene CIS-FACTORIAL HepG2 Assay for human Nuclear Factor Kappa B (NF-kB) (AID 2282991). The settings on record: HepG2 Attagene cis-factorial NF-kB reporter mRNA; actives raise or lower the signal. In short, it runs like this:
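HepG2 cells transfected with cis-promoter-driven reporter units, so endogenous transcription factor activity is measured. Reporter mRNA quantified 24 h after dosing by RT-PCR and capillary electrophoresis, with bidirectional fitting against DMSO.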

A short description of test [12]: ATG_NRF2_ARE_CIS: Attagene CIS-FACTORIAL HepG2 Assay for human Nuclear Factor Erythroid 2 Related Factor 2 (NFR2) response to Antioxidant Response Elements (ARE) (AID 2282992).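 On AC50: reporter mRNA level measured by RT-PCR and capillary electrophoresis fluorescence.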 Conditions: HepG2 Attagene ARE/NRF2 reporter, transcription factor activity; actives raise or lower the signal. Put shortly: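 Cis-factorial assay: transfected HepG2 reporter library, 24 h dosing, mRNA readout via RT-PCR/CE; DMSO-referenced bidirectional analysis.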

The nature of test [13]: ATG_Oct_MLP_CIS: Attagene CIS-FACTORIAL HepG2 Assay for human Octamer-Binding Transcription Factor (Oct) (AID 2282993). The settings on record: HepG2 Attagene cis-factorial Oct reporter, mRNA; actives raise or lower the signal. Put shortly: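 Read-out: reporter mRNA via RT-PCR plus capillary electrophoresis of 6-FAM-labelled fragments. Transiently transfected HepG2, 24 h exposure, endogenous TF activity on cis elements. Gain or loss of signal fitted relative to DMSO.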

Test [14] has as its target Cellular tumor antigen p53 (Homo sapiens) (UniProt P04637). The test is described as follows: ATG_p53_CIS: Attagene CIS-FACTORIAL HepG2 Assay for human p53 Transcription Factor (AID 2282994). The settings on record: HepG2 p53 cis-element reporter, Attagene mRNA; actives raise or lower the signal. In short, it runs like this: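 Using HepG2 hepatoma cells carrying cis-acting multiplexed reporters, mRNA induction is detected after a 24 h exposure. Gain- and loss-of-signal responses are fitted relative to DMSO-treated cells.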

The nature of test [15]: BSK_3C_TissueFactor: BioMAP Diversity Plus: 3C Assay for Tissue Factor Biomarker Activity (AID 2282997). The settings on record: BioMAP 3C HUVEC, tissue factor biomarker readout; actives raise or lower the signal. In short, it runs like this: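 Values derive from bidirectional curve fitting against DMSO of Tissue Factor ELISA signals, taken 24 h after dosing primary human umbilical vein endothelial cells.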

Test [16] in a line: BSK_3C_uPAR: BioMAP Diversity Plus: 3C Assay for Urokinase-type plasminogen activator receptor (uPAR) Biomarker Activity (AID 2282998). Conditions: BioMAP 3C HUVEC, uPAR biomarker ELISA; actives raise or lower the signal. Put shortly: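 HUVEC primary cells; 24 h post-dose; uPAR by ELISA; gain or loss of signal fitted bidirectionally vs DMSO baseline.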
The target of test [17] is Bile acid receptor (Homo sapiens) (UniProt Q96RI1). The test is described as follows: ATG_FXR_TRANS: Attagene TRANS-FACTORIAL HepG2 Assay for Farnesoid X Receptor (FXR) (AID 2282979; active means hit-call score of the fitted dose curve at least 0.9, where 1 is the maximum;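 further: hits raise reporter mRNA above DMSO so AC50 marks FXR activation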). Conditions: HepG2 Attagene TRANS FXR-GAL4 reporter transcription. In short, it runs like this:
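Chimeric FXR-GAL4 activity in transiently transfected human HepG2 liver cells is scored as induction of reporter mRNA after 24 h of dosing. Detection uses RT-PCR with fluorescent labelling and capillary electrophoresis, with DMSO serving as baseline.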

Test [18] addresses Hepatocyte nuclear factor 4-alpha (Homo sapiens) (UniProt P41235). The test is described as follows: ATG_HNF4a_TRANS: Attagene TRANS-FACTORIAL HepG2 Assay for human Hepatocyte Nuclear Factor 4 alpha (HNF4a) (AID 2282982; active means hit-call score of the fitted dose curve at least 0.9, where 1 is the maximum). Conditions: HepG2 HNF4a transactivation reporter, mRNA readout. Put shortly:
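Gain-of-signal mRNA induction, relative to DMSO vehicle, was read after 24 h compound treatment of HepG2 cells bearing transfected GAL4-UAS reporters. Detection used RT-PCR, 6-FAM primer extension and capillary electrophoresis.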

Chain of Cellular tumor antigen p53 (Homo sapiens) (P04637 whole entry, looked up): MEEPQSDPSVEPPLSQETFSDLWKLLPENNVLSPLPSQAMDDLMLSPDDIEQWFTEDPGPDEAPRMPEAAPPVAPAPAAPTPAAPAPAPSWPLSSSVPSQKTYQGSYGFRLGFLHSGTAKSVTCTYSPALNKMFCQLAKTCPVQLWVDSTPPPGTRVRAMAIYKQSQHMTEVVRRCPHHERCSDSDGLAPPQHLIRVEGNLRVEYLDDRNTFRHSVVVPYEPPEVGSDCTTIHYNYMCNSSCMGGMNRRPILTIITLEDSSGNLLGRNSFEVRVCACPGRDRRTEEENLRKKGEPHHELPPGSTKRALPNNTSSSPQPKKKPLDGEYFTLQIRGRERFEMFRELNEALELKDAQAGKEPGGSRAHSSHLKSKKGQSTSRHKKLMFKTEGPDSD
Chain of Transcriptional activator Myb (Homo sapiens) (P10242 whole entry, looked up): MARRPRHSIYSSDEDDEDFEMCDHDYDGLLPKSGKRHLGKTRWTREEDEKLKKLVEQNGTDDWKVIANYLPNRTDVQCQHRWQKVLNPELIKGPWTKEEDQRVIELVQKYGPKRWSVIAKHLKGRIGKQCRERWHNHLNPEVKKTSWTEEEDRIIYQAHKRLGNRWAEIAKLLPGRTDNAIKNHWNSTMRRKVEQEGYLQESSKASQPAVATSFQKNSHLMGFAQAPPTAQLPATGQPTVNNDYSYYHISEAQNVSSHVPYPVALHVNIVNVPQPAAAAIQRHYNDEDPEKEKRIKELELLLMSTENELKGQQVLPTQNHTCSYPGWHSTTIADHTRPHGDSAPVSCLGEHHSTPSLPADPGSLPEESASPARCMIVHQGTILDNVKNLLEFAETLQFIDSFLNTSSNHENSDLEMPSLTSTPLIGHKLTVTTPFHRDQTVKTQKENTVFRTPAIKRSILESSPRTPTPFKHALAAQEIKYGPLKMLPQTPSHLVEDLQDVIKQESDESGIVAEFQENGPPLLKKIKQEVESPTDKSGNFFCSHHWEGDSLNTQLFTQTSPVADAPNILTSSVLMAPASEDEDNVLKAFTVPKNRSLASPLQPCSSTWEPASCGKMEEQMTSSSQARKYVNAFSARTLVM
Chain of Nuclear receptor subfamily 4 group A member 2 (Homo sapiens) (P43354 whole entry, looked up): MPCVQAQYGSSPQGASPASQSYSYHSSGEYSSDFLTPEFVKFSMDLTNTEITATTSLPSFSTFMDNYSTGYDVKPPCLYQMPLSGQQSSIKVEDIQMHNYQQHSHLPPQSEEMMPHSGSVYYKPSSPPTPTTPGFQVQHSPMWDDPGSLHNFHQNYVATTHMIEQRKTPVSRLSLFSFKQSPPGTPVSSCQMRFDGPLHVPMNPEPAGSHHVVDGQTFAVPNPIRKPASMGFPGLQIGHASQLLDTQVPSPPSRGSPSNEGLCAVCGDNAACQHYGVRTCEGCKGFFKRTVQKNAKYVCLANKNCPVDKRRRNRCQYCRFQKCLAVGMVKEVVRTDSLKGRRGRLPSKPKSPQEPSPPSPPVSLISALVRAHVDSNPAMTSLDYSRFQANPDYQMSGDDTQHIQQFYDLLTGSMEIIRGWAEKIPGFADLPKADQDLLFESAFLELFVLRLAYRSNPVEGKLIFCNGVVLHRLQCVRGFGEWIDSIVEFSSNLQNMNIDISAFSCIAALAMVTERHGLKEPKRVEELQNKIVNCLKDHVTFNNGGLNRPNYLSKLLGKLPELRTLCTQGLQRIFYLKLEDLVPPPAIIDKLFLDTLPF
Chain of Glucocorticoid receptor (Homo sapiens) (P04150 whole entry, looked up, the tested form may be a part): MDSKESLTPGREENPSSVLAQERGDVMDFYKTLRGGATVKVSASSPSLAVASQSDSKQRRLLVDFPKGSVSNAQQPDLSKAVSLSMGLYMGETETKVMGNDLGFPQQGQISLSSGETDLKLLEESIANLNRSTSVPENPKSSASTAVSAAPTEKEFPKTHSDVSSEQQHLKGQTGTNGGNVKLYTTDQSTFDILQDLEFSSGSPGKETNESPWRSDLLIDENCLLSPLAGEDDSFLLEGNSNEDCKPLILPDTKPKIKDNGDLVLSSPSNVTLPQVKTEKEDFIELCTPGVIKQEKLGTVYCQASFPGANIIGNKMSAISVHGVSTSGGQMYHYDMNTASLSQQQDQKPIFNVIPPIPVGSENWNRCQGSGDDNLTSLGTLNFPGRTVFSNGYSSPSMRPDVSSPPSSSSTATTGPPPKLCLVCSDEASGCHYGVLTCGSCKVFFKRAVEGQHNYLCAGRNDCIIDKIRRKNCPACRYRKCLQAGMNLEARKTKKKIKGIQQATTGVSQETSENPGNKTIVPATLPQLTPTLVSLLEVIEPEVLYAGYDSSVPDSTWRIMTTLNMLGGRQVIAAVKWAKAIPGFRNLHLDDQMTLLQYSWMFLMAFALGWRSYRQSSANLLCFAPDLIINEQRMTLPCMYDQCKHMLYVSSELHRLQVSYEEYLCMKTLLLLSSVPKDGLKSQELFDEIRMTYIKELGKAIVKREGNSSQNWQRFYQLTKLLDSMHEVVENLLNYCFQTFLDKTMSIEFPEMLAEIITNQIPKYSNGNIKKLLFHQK
Chain of Nuclear respiratory factor 1 (Homo sapiens) (Q16656 whole entry, looked up): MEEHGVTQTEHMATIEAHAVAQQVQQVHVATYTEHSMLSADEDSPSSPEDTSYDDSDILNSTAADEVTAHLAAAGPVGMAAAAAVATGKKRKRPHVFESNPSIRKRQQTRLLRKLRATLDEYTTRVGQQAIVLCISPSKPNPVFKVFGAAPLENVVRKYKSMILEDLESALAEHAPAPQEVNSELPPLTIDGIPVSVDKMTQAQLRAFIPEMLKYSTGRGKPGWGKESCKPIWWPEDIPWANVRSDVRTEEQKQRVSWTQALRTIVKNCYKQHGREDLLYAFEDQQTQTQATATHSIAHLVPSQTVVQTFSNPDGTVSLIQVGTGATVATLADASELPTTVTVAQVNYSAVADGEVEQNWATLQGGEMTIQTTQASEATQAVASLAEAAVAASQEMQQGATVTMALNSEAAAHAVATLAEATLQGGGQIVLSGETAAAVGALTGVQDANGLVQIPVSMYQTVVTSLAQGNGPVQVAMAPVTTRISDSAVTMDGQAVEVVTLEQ
Chain of Myc proto-oncogene protein (Homo sapiens) (P01106 whole entry, looked up, the tested form may be a part): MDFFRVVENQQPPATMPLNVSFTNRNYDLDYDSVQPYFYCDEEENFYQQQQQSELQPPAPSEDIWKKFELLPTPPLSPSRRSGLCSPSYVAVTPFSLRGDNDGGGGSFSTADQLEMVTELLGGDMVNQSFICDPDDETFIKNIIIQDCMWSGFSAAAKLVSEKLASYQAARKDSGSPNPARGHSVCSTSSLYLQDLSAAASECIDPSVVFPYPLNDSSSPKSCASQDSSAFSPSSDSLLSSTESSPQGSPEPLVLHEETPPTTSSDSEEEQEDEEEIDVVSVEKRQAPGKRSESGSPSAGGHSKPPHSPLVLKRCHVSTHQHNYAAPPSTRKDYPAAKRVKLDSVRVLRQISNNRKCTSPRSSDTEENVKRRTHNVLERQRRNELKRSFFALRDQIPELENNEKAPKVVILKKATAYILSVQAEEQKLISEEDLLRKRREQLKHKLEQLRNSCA
Chain of Oxysterols receptor LXR-alpha (Homo sapiens) (Q13133 whole entry, looked up): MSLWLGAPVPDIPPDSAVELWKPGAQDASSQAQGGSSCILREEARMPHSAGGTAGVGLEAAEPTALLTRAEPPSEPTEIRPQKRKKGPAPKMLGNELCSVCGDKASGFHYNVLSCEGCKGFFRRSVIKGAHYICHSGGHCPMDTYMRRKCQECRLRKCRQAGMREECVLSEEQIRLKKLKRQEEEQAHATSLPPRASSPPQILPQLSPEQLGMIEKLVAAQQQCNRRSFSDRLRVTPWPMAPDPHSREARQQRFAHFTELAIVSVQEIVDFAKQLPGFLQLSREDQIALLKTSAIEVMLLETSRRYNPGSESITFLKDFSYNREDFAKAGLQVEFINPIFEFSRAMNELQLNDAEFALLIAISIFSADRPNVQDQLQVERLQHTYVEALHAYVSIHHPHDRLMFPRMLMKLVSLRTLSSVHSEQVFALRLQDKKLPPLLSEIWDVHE
Chain of Hepatocyte nuclear factor 4-alpha (Homo sapiens) (P41235 whole entry, looked up, the tested form may be a part): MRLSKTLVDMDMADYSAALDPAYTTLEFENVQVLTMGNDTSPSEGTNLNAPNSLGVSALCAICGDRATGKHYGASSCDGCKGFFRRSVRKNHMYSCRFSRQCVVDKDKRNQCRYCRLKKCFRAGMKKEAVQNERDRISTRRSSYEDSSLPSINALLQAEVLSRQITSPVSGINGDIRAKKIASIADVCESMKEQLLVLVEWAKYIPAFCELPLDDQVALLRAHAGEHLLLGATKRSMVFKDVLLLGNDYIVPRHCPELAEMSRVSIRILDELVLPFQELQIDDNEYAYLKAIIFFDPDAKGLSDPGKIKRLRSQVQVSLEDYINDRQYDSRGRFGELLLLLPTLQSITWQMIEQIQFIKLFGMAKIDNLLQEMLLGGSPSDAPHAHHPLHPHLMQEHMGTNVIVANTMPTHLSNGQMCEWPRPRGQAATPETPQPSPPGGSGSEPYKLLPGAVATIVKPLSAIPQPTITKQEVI
Chain of Oxysterols receptor LXR-beta (Homo sapiens) (P55055 whole entry, looked up, the tested form may be a part): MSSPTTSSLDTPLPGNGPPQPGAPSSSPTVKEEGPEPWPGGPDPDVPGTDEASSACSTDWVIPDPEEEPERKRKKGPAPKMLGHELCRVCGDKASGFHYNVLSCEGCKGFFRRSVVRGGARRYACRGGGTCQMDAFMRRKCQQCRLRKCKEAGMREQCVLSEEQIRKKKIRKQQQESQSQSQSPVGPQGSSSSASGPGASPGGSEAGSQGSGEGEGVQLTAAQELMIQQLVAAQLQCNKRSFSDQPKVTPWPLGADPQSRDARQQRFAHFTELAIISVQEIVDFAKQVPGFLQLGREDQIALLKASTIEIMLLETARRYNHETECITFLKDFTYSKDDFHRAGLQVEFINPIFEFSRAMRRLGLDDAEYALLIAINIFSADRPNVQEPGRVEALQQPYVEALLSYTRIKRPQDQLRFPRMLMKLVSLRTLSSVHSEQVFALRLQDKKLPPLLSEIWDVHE

As a reminder, the AC50 is the midpoint of the concentration-response curve, whichever way the signal moves. Consider `C=CC(=O)OCC(F)(F)C(F)(F)C(F)(F)C(F)(F)C(F)(F)C(F)(F)C(F)(F)C(F)F`, for which the call in [1], in [2], in [3], in test [4], in test [5] and in test [6] was inactive. The call in [7], in test [8], in [9], in test [10], in [13] and in test [14] was inactive. For the same compound, the result in test [15] and in test [16] was inactive. Besides, the AC50 is 80.2 µM (active) in test [11] and 58.2 µM (active) in test [12].

Regarding `CC(C)(C)c1cc(Cc2cc(C(C)(C)C)c(O)c(C(C)(C)C)c2)cc(C(C)(C)C)c1O`, the outcome in test [1], in test [17], in test [5], in test [6], in [7] and in [8] was inactive. Further, the result in test [9], in test [10], in test [11], in test [12] and in test [13] was inactive.

Take `Cc1cc(C)c(O)c(C(C)(C)C)c1`: the outcome in test [1], in test [2], in test [4], in [5], in [6] and in test [7] was inactive. Besides, the compound was classed as inactive in test [8], in test [9], in [10], in test [11], in test [13] and in test [14]. For the same compound, the concentration at half-maximal activity (AC50) was 52.2 µM (active) in test [12], 26.9 µM (active) in test [15] and 29.2 µM (active) in test [16].

On to `CCN=c1cc2oc3cc(NCC)c(C)cc3c(-c3ccccc3C(=O)OCC)c-2cc1C`, for which the call in test [1], in test [4], in test [5], in test [7], in test [8] and in test [10] was inactive. For the same compound, the compound was called inactive in test [11]. For the same compound, the figures for the concentration at half-maximal activity (AC50) in test [9], in test [12] and in test [14] were 17.5 µM (active), 0.132 µM (active) and 1.56 µM (active), respectively.

Regarding `Cc1ccc(O)cn1`, the result in [1], in test [18], in test [5], in test [6], in test [7] and in test [8] was inactive. Further, the compound was called inactive in [9], in test [10], in [11], in [12], in test [13] and in test [14]. Besides, the AC50 in [2] was 25.4 µM (active).

Regarding `CO[Si](CCCOCC1CO1)(OC)OC` (stereo not drawn), the result in test [1], in test [3], in [18], in test [5], in [6] and in [7] was inactive. Further, the compound was classed as inactive in test [8], in test [9], in test [10], in [11], in test [13] and in test [14]. Further, the half-maximal activity concentration (AC50) in test [12] was 73.2 µM (active).
